Measurements as given in PubChem BioAssay.

experiment: probe aNOTCH3 binding on compound microarray – biochemical, small-molecule microarray, 635/667 nm fluorescence, primary screen (AID 1120); conditions: higher = more signal;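 note: probe is a biotin-tagged antibody raised against NOTCH3 rather than NOTCH3 protein; score merges spot fluorescence near 667 nm with spot signal to noise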

Row | SMILES | composite z-score
1 | O=C1c2ccccc2[C@](Cc2ccccc2I)(C(=O)NC2CC2)[C@H](c2ccc(CO)cc2)N1Cc1ccccc1C(F)(F)F | 0.134
2 | Cc1ccc(C(C)CC(O)C2C=CC3C(=O)N(c4ccccc4)C(=O)C3N2Nc2ccc(C#N)cc2)o1 (centres undefined) | 0.0744
3 | COc1ccc([Si](C)(C)[C@H]2[C@H](CCO)O[C@@]3(C(=O)N(Cc4ccccc4)c4ccc(N5C(=O)c6ccccc6Oc6ccccc65)cc43)[C@@H]2C)cc1 | -0.0984
4 | COCCOC(=O)N1C(=O)[C@@]2(c3cc(C#CC4=CCCCC4)ccc31)[C@H](C(=O)N1CCCCCCC1)[C@H]1C(=O)O[C@H](c3ccccc3)[C@H](c3ccccc3)N1[C@@H]2c1ccc(OCCO)cc1 | 0.677
5 | CC(C)[C@H]1NC(=O)[C@@]23C(=O)N[C@@H](Cc4ccccc4)C2[C@H](C)[C@@]2(C)O[C@H]2C3/C=C/C/C=C\CNC(=O)[C@H](Cc2ccccc2)NC1=O (some centres undefined) | 0.204
6 | CC(C)=CCCC(C)=CC(O)C1C=CC2C(=O)N(c3ccccc3)C(=O)C2N1Nc1ccccc1F (centres undefined) | 0.0258
7 | CC(C)C[C@@H]1NC(=O)CNC(=O)[C@@]23C(=O)N[C@@H](Cc4ccccc4)C2[C@H](C)[C@@]2(C)O[C@H]2C3/C=C/C/C=C\CNC1=O (some centres undefined) | 0.0026
8 | COC(=O)[C@@]1(Cc2ccc(F)cc2)[C@H]2c3cc(C(=O)N(C)C)n(Cc4ccc(O)c(OC)c4)c3C[C@H]2CN1C(=O)c1ccccc1 | 0.416
9 | C=C(COC)C(=O)CC[C@@H](OC(=O)c1cccnc1)c1ccccc1OCCO | 0.0237
10 | CN(C)CCCNC(=O)[C@@H]1c2ccccc2C(=O)N(C2CCCCC2)[C@H]1c1ccc(CO)cc1 | 0.303
11 | COc1cc(NN2C(C(O)c3ccc(I)cc3)C=CC3C(=O)N(c4ccccc4)C(=O)C32)cc(OC)c1OC (centres undefined) | 0.185
12 | Cc1ccc([C@H]2C(C(=O)O)=C[C@@H](C(C)(C)C)N2S(=O)(=O)c2ccc(C)cc2)cc1 | 0.305
13 | CC(C)OC(=O)CC(=O)CC(O)c1ccc([N+](=O)[O-])cc1 (centres undefined) | -0.0413
14 | NC(=O)N1C(=O)C2C(C1=O)C1C=C(CCCO)C2C(C2CC2)N1Cc1cccc(OC(F)(F)F)c1 (centres undefined) | -0.349
15 | CC(CO)N1C(=O)[C@@H]2[C@H]3C(=O)OCC=C[C@H]3OC23C=CCN(c2ccc(Cl)cc2)C(=O)[C@@H]13 (some centres undefined) | -0.454
16 | NC(=O)[C@@H]1[C@H]2C(=O)O[C@H](c3ccccc3)[C@H](c3ccccc3)N2[C@H](c2ccc(OCCO)cc2)[C@@]12C(=O)Nc1ccc(C#CCCO)cc12 | -0.12
17 | CCOC(=O)C[C@H]1[C@H](OC(=O)c2ccc(C(=O)c3ccccc3)cc2)[C@@H](NC(=O)CC(C)C)c2cc(OCCCO)ccc2N1C(=O)Cc1ccc(OC)cc1 | -0.0377
18 | COCCCNC(=O)[C@@]1(c2ccc([N+](=O)[O-])cc2)CC(=O)N(CC23CC4CC(CC(C4)C2)C3)[C@@H]1c1ccc(CO)cc1I | -0.0751
19 | C=C(/C(=C/C[C@@H](OC(C)=O)c1ccc(CO)o1)c1cc(C(=O)OC)ccc1OC)C(C)C | 0.232
